The entries come from a sample that favours hits as a whole.
Pf Dd2 inh: qHTS Primary assay for Inhibitors of Plasmodium falciparum Dd2 growth in vitro. P. falciparum Dd2 growth, SYBR Green, 72 h. Potency, µM (series often up to 28.9 µM), for the others: at the highest dose activity, negative = inhibition, actives largely listed as inhibitors. hit rate 4.3% among 120,000. AID 1347417, 2020; active = well fitted inhibition curve with a large enough effect;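 also: plate controls were DMSO vehicle for no effect and reference drug for full effect; nearly all actives have a fitted effect of over 65% in size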
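Readout: SYBR Green fluorescence, 485 nm excitation, 535 nm emission, after ~16 h lysis at 37C. Before that, Dd2-infected red cells (2.5% hematocrit) grew 72 h with compound, 29 uM top final concentration.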
Active calls of the source: *; i = inactive; [ ] = dose if it differs, or a comment. Potency is read from the fitted curve at half-maximal effect.

SMILES	Pf Dd2 inh
C#CCOc1c(Br)cc(C2C(C(=O)OC)=C(C)NC3=C2C(=O)c2ccccc23)cc1OCC (configuration not stated)	i
CN(CCc1noc(C2CN(C(=O)c3ccccc3C(F)(F)F)C2)n1)C(=O)C1CC1	-5.8%
CN(C)S(=O)(=O)N1CCCC(c2nc(-c3cnccn3)no2)CCNC(=O)CC1 (configuration not stated)	-30.4%
C=CCn1cc2c3c(cccc31)[C@H](CC(C)C)N[C@H](C(=O)NCc1ccccn1)C2	11.2µM*
CCOc1ccc(C2Cn3nnc(-c4nc(-c5cccnc5)no4)c3CO2)cc1 (configuration not stated)	-5.2%
CCc1ccc(-c2nc3cc(NC(=O)c4ccc(C)c(C)c4)ccc3o2)cc1	-12.2%
COc1ccc(Cl)cc1C(=O)N1CCC2(CC1)NC(=O)N(c1cccc(F)c1)N2	10µM*
CCc1ccc(NC(=O)CC2C(=O)N(c3ccc(Cl)cc3)C(=O)N2C2CCCC2)cc1 (configuration not stated)	10µM*
COc1ccc(CNC(=O)C2Cn3cccc3C(=O)N2C)cc1OC (configuration not stated)	i
Cc1cn2nc(C(=O)N3CCCCC3)cc2c(N(C)Cc2ccccc2)n1	7.08µM*
Cc1cc(C)c(CNC(=O)c2nc(-c3cnn(C)c3)cc3c2ccn3C)c(=O)[nH]1	i
COCC(=O)NC[C@@H]1C=C(C)[C@H](CC(=O)N2CCCC2)C[C@H]1C(C)C	-22.2%[44.1 µM]
COc1ccc(CNC(=O)c2ccc(CN3C(=O)NC4(CCOCC4)C3=O)cc2)cc1	24.2%
COCC1CN(Cc2cccc(OC(F)(F)F)c2)CC12CCNCC2 (configuration not stated)	1.26µM*
COc1ccc2nc(C[C@@H]3C[C@@H](C(C)C)[C@H](CNCc4ccc(NC(C)=O)cc4)C=C3C)[nH]c2c1	i
COCCNC(=O)c1cc2c(Cl)nc3ccc(C)cc3c2s1	-9.7%
Cc1ccccc1CCC1CCCN(S(C)(=O)=O)C1 (configuration not stated)	-19.4%
O=C(NC[C@H]1Cn2c(-c3ccc4c(c3)OCCO4)cnc2CO1)C1CC1	-7.8%[44.1 µM]
COCCNC(=O)c1nc(-c2ccc(OC)cc2)c2ccccn12	5.9%
O=C(NC1CCCN(c2cc(-c3ccccc3)[nH]n2)C1)c1ccc2[nH]ccc2c1 (configuration not stated)	-4.6%
Cn1nccc1C(=O)N1CC(CNC(=O)c2ccccc2)C2(C1)CN(c1ccccc1)C2 (configuration not stated)	12.6µM*
O=C(NCCc1cccs1)C1CN(S(=O)(=O)c2cccnc2)CC12CCCCC2 (configuration not stated)	-5.0%
N#Cc1ccccc1CN1CCNc2nc(COc3ccccc3)n(Cc3ccccc3)c2C1=O	i
O=C(O)COc1ccc(-c2nccc3c2C(=O)N(Cc2c[nH]c4ccccc24)CC(COc2cccc(N4CCOCC4)c2)O3)cc1 (configuration not stated)	i
Cc1ccc(-c2noc(-c3ccc(NCC4CCCO4)c([N+](=O)[O-])c3)n2)cc1 (configuration not stated)	18.5%
SMILES	Pf Dd2 inh
NCCn1cc(C(=O)N2CCC(c3n[nH]c(=O)n3-c3ccccc3)CC2)nn1	-17.9%
FC(F)(F)c1ccccc1-c1cc(-c2cccnc2)c2cncn2c1	-24.1%[44.1 µM]
O=C(N[C@H](Cc1ccccn1)C1CC(O)C1)c1scc2c1OCCO2 (some centres not stated)	-11.4%
CC1=C[C@@H](CNS(=O)(=O)c2cccs2)[C@H](C(C)C)C[C@H]1CC(=O)NCc1ccc(C#N)cc1	i
CNC(=O)c1ccc2c(c1)N=C(C)c1cc(C)ccc1S2	i
COc1ccc(N2CCN(CCCNC(=O)c3cc(Nc4ccc(OC)cc4OC)nc4ccccc34)CC2)cc1	-11.8%
C[S+](=O)([O-])Nc1cccc(Nc2cnc3ccc(-c4cccc(CO)c4)nn23)c1	-2.4%[44.1 µM]
N#Cc1ccc(C(=O)NCc2nnc3ccc(-c4ccc(F)cc4)nn23)cc1	-10.4%
COc1ccc(-c2cn3c(n2)sc2cc(C(=O)Nc4cc(Cl)ccc4C)ccc23)cc1	-15.6%
COC[C@H]1CCCN1C(=O)C[C@@H]1O[C@H](CNC(=O)NC(C)C)[C@@H](O)[C@H]1O	34.6%[44.1 µM]
CC(=O)Nc1ccc(C2(C(=O)N3CCC(N4CCCCC4)CC3)CCCCC2)cc1	12.6µM*
CC(C)CNC(=O)c1ccc2c(c1)NC(C)(COc1ccc3[nH]ccc3c1)CO2 (configuration not stated)	-13.9%[44.1 µM]
O=C(NCc1ccccc1)c1ccc2nc(CCc3ccccc3)oc2c1	3.5%
Cc1[nH]nc(CCC(=O)N2CC[C@@H](NC(=O)c3cnccn3)[C@H](O)C2)c1C	-3.7%
CCCCN(C)C(=O)c1cc(-c2ccc(C)cc2)cn1CC	-19.2%
COc1cc(CNC(C)Cn2nc(C)cc2C)ccc1OCCN1CCCC1 (configuration not stated)	3.55µM*
Cc1ccc(CNC(=O)c2ccc3c(c2)CN(Cc2cccc(F)c2F)CCO3)cc1	-13.6%
O=C(CCc1nnn2c1CN(C(=O)c1ccccc1F)CC2)NC1CC1	5.5%
COCCc1noc(-c2nc(-c3ccccc3)no2)n1	-15.7%
CN1CCN([C@@H]2[C@H](O)[C@H](CO)O[C@@H]2CNS(=O)(=O)c2cccs2)CC1	23.8%
O=C(NCc1ccc2c(c1)CCN2C(=O)c1ccc(F)cc1)c1c(F)cccc1F	7.5%
Cc1cccc(CCNC(=O)c2cc3c(=O)[nH]c4ccc(C)cc4c3s2)c1	-17.2%
CC(=O)N1CCCC2(CC(c3ccccn3)=NO2)C1 (configuration not stated)	16.7%[44.1 µM]
CCc1nc2c(c(-c3ccc(Cl)cc3)n1)CCN(Cc1ccc(NC(C)=O)cc1)CC2	2.51µM*
CCc1c(C)c2ccc3c(c2oc1=O)CN(Cc1ccccc1)CO3	1µM*
COc1ccccc1NC(=O)CSC1=Nc2ccccc2C2=NC(CCC(=O)NCCc3ccccc3)C(=O)N12 (configuration not stated)	-21.8%
CC(=O)Nc1ccc(C2(C(=O)O)CCCCC2)cc1	3.4%
Cc1ccc(-c2nnc(Nc3ccc(Br)cc3)c3ccccc23)cc1S(=O)(=O)NCC1CCCO1 (configuration not stated)	10µM*
CC1(Cc2ccc3c(c2)OCO3)CCC(=O)N(CCc2ccncc2)C1 (configuration not stated)	-8.4%

Screens deposited in PubChem BioAssay by National Center for Advancing Translational Sciences (NCATS).
